# Screens as filed in PubChem.
# KAT2A inh: inhibitors of human GCN5L2 histone acetyltransferase. 390,000 tested, 0.21% active. Q92830. Potency, µM (series often up to 58.9 µM), inactives show top-dose activity change, negative = inhibition, actives largely listed as inhibitors. GCN5L2 HAT assay, ThioGlo1 CoA-SH fluorescence
# Target sequence (Q92830 whole entry, looked up): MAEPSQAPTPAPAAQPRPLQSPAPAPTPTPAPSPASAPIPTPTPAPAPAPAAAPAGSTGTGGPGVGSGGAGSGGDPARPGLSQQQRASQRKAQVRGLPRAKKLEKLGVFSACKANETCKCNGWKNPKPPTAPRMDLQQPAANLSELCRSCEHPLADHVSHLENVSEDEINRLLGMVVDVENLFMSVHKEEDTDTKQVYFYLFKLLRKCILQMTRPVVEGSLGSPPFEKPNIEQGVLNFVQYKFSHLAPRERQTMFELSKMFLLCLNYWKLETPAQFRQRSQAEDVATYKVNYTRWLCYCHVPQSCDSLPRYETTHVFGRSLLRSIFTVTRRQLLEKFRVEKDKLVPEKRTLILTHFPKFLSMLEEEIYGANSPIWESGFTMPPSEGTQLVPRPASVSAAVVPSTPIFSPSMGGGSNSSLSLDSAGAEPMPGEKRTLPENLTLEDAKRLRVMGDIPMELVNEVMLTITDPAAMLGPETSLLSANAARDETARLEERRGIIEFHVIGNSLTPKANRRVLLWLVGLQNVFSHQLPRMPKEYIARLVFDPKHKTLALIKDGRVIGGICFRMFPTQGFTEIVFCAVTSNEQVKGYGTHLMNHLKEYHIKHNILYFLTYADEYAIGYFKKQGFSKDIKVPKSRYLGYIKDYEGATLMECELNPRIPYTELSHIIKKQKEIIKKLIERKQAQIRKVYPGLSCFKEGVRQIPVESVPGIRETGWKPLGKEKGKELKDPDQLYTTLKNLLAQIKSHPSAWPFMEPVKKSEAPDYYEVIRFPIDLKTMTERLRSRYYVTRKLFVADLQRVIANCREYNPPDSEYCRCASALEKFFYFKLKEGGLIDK
#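 Compounds, pin-transferred from DMSO stocks, meet 20nM GCN5L2 for 15 min before the reaction begins with H3(1-25) peptide (75uM) and acetyl-CoA (70uM). Thiol-reactive ThioGlo1 reports CoA release over 20 min at room temperature.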
# VDR inh: vitamin D3 receptor (human) inhibition. 400,000 tested, 0.93% active. VDR-SRC2-3 peptide fluorescence polarization, 2 h. AID 504847. Potency, µM, for the others: max response, negative = inhibition, usual class: inhibitors. P11473
#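 Two reagent solutions held at 4 deg C in the dark were dispensed, compounds pinned at 23 nl, and the mixture incubated 2 h at room temperature. Read-out: fluorescence polarization of VDR–SRC2-3 peptide binding.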
# PLK1 PBD inh: inhibitors of human PLK1 polo-box domain binding; Plk1 PBD binding of FITC phosphopeptide, fluorescence polarization; Potency, µM, without a hit: max response, negative = inhibition, usual class: inhibitors; 360,000 tested, 2.8% active; further: series mostly up to about 57 µM; nearly all actives have a fitted effect of over 65% in size
# 12-LOX inh: ALOX12 (human) lipoxygenase inhibition. P18054. purified 12hLO, xylenol orange hydroperoxide absorbance. Potency, µM (top dose mostly 108 µM), for the others: top-dose activity change, negative = inhibition, actives largely listed as inhibitors. 580,000 tested, 1.1% active. AID 1671190
#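 Purified human 12hLO (150 nM final) in 25 mM Hepes, 0.01% Triton X-100, pH 7.0 was preincubated 15 min at room temperature with compound. Then 40 uM arachidonic acid was added, 30 min. Hydroperoxide was read by Fe-XO absorbance ratio 573/405 nm.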
# * = called active by the depositor; ? = inconclusive; . = no result given; [ ] = remark or other dose. Most compounds without a hit are left out; they make up all but 3% or so of the library. The call rests on the fitted dose curve; in most records, active means well fitted curve in the direction sought with a large enough effect; inconclusive means small, poorly fitted or top-dose-only effect, or another doubt; inactive means no such curve, though single readings can be large; an effect the other way counts as inactive or inconclusive. On the % scale 0 is the no-effect control and ±100 the full control effect; potency means the concentration at half of the fitted maximal effect.
SMILES,KAT2A inh,VDR inh,PLK1 PBD inh,12-LOX inh
O=C(Nc1cccc(Cl)c1)N1CCOCC1,-4.5%,27.0%,5.1%,0.0%
Cc1ccc(C)c(Cn2c(O)c(N=NC(=S)Nc3ccccc3F)c3ccccc32)c1,-8.9%,?,23.8µM*,3.6%
CC1Oc2ccccc2C=C1/C=N/Nc1ccc(C(=O)O)cc1 (stereo unspecified),-5.2%,?,23.8µM*,6.0%
O=C(O)/C=C/c1ccc(Cl)cc1,.,.,.,-1.9%
CCCCOc1ccc(-c2nc(C3CC(=O)N(c4ccc(F)cc4)C3)no2)cc1 (stereo unspecified),.,.,.,11.4%
Cc1cc(N2C(=O)C(O)=C(C(=O)c3cc4ccccc4o3)C2c2ccc(Cl)cc2)no1 (stereo unspecified),?,-26.7%,?,39.8µM*
COc1ccc(/C=C2\CCc3ccccc3C2=O)cc1Cn1cccn1,17.8µM*,-25.0%,-9.4%,-1.6%
CCOC(=O)COc1ccc2c(C)c(Cc3ccccc3)c(=O)oc2c1C,.,.,.,-27.0%
CCc1ccc(-c2cc3c(=O)[nH]nc(SCC(=O)NC4CCCCC4)n3n2)cc1,.,.,.,0.7%
C=C(CN(C)C)C(=O)c1ccc(OC2OC(COC(C)=O)C(OC(C)=O)C(OC(C)=O)C2OC(C)=O)cc1 (stereo unspecified),.,39.8µM*,15µM*,?
CC(O)CNCCCOc1ccc(C(C)(C)c2ccccc2)cc1 (stereo unspecified),.,.,.,4.47µM*
COC(=O)c1ccc(CCNC(=O)c2nccnc2N)cc1,.,.,.,-6.5%
Cc1cc(C)c2c(=O)cc(C(=O)N(Cc3ccccc3)Cc3ccco3)oc2c1,.,.,.,-11.0%
Cc1ccc(S(=O)(=O)NC(=O)Nc2cc(C)ccc2F)cc1,-6.3%,17.2%,-24.5%,0.0%
Oc1ccc(-c2csc(Nc3cccc(O)c3)n2)cc1,.,.,.,39.8µM*
CC(C)C(NC(=O)c1ccccn1)C(=O)O (stereo unspecified),.,.,.,7.7%
Cc1[nH]n(-c2ccccc2)c(=O)c1N=Nc1c(O)cc(S(=O)(=O)N(C)C)c2ccccc12,?,12.6%,29.9µM*,-19.6%
CCOc1ccc(C(=S)NC2CCCCC2)cc1,-6.2%,-15.6%,26.7µM*,-18.6%
O=C(CSc1nc2sccc2c(=O)n1-c1ccccc1)NC1CCCC1,.,.,.,-12.6%
CCOC(=O)c1c(N)n(-c2ccc(N)cc2)c2nc3ccccc3nc12,-0.9%,-24.0%,26.7µM*,-21.1%
C(=C\c1ccncc1)/c1ccncc1,0.4%,-11.4%,-29.3%,-8.1%
Cc1ccc(C(=O)Oc2csc(=S)n2C(=O)c2ccc(C)cc2)cc1,-1.6%,-30.4%,2.99µM*,?
Cc1ccccc1-c1cc(-c2ccccc2O)n[nH]1,-15.6%,0.1%,3.36µM*,?
Cn1nc([N+](=O)[O-])nc1Sc1nnc(-c2ccccc2)o1,1.0%,-8.7%,-7.3%,-2.6%
O=C(Nc1ccc2c(c1)OCCO2)c1cc2cc(Cl)ccc2[nH]1,.,.,.,-8.1%
SMILES,KAT2A inh,VDR inh,PLK1 PBD inh,12-LOX inh
CN(C(=O)CC1C(=O)NCCN1Cc1c(F)cccc1Cl)C1CCOCC1 (stereo unspecified),-2.2%,-14.8%,-27.1%,1.7%
N#Cc1nc(Cc2ccccc2)oc1NCc1cccnc1,-1.8%,-8.2%,-1.0%,394.9%
CN1CCCCCC(O)c2cc(C(=O)NCCc3c[nH]c4ccccc34)ccc21 (stereo unspecified),.,.,.,14.3%
CCOC(=O)C1CCN(C(=O)Nc2ccc3nc(-c4ccco4)c(-c4ccco4)nc3c2)CC1,?,?,11.9µM*,.
CN(CCC(=O)c1ccccc1)CCC(=O)c1ccccc1,1.4%,-12.3%,26.7µM*,-18.8%
COc1cc(/C=N/N2C(=O)CSC2=S)cc(Br)c1O,-8.1%,?,?,?
CC(=O)Nc1cccc(C(=O)N/N=C/c2cccc(C)n2)c1,4.6%,?,26.7µM*,9.0%
Cc1cc(C(=O)NC2CCCC2)c2c(C3CCNC3)noc2n1 (stereo unspecified),.,.,.,5.1%[6.33 µM]
COc1ccc(Cc2c(-c3ccc(F)cc3)nc3c(C)cc(Br)cn23)c(C)c1,.,.,-9.3%,35.5µM*
COc1cc(C=O)cc(Cl)c1OCc1ccc(C(=O)O)cc1,.,.,.,-10.6%
CCN1/C(=C\C(=S)Nc2ccccc2)Sc2ccccc21,-11.7%,?,23.8µM*,31.6µM*
N#CC1=C(N)NC(=S)C(C(N)=O)C1c1ccc([N+](=O)[O-])cc1 (stereo unspecified),-9.2%,79.4µM*,26.7µM*,44.7µM*
CCc1ccc2oc(-c3ccc(OC)cc3)cc(=Nc3cccc(C(=O)O)c3)c2c1,-9.8%,79.4µM*,26.7µM*,?
CCCOc1cc(C)c(C(C)C)cc1S(=O)(=O)N1CCCC1,.,.,.,63.7%
Cn1c(OCc2ccco2)nc2c1c(=O)n(Cc1ccc(Cl)c(Cl)c1)c(=O)n2C,-2.6%,-11.1%,11.9µM*,.
COc1ccc(OC(C)C(=O)Nc2ccc(Br)cc2C)cc1 (stereo unspecified),.,.,.,0.3%
COc1ccc(NC(=O)CSc2nnc(-c3ccccc3C)n2N)cc1,-0.5%,?,21.2µM*,0.0%
CC(C)c1nnc(NC(=O)C2c3ccccc3Oc3ccccc32)s1,-0.2%,-1.5%,?,-15.6%
Cc1cc(C)c2c(=O)cc(C(=O)Nc3ccc(OC(F)F)cc3)oc2c1,.,.,.,-16.3%
CC(=O)c1ccc(NC(=O)CSC2=C(C#N)C(c3ccccc3C)C3=C(CCCC3=O)N2)cc1 (stereo unspecified),.,.,.,-52.7%
CCOc1ccc(Br)cc1C1C(C#N)=C(N)Oc2cc3c(cc21)OCO3 (stereo unspecified),.,.,.,7.08µM*
Cc1noc(C)c1COC(=O)/C=C/c1ccc(Cl)cc1,-9.1%,?,11.9µM*,-5.3%
COc1cc(NC(=S)N2CCCC(CO)C2)cc(OC)c1 (stereo unspecified),2.7%,6.9%,21.2µM*,1.9%
Cc1cc(C)c(NC(=O)CSc2nnc(-c3ccco3)n2N)c(C)c1,-1.6%,-7.6%,-0.2%,0.0%
N#Cc1cc2c(nc1SCc1cccnc1)CCC2,-8.9%,5.9%,-22.6%,-14.4%
SMILES,KAT2A inh,VDR inh,PLK1 PBD inh,12-LOX inh
Cc1ccc(NC(=S)Nc2ccccn2)cc1C,-12.2%,-5.0%,-18.9%,?
CCCN(Cc1ccccc1)C(=O)c1ccc(CNC(N)=O)cc1,.,.,.,-4.1%
C/C(=N\NC(=S)NCc1ccccc1)c1ccc(C(C)(C)C)cc1,-14.8%,7.0%,-6.6%,35.5µM*
Cc1ccc(S(=O)(=O)Oc2ccccc2/C=N/O)cc1,-12.1%,-24.7%,-1.5%,-6.7%
CN(C)c1ccc(C=c2c3ccccc3n3c2cc(-c2ccc(Cl)cc2)[n+]3C)cc1,.,-14.3%,29.9µM*,44.7µM*
COc1ccc(C(=O)NC(C)c2nnc(SCc3ccc(Cl)c(Cl)c3)n2C)cc1 (stereo unspecified),?,-11.1%,-7.3%,3.98µM*
COc1ccc(OC)c(NC(=O)C2CC(=O)Nc3c(-c4ccccc4OC)cnn32)c1 (stereo unspecified),.,.,.,-1.2%
Cc1cc(N2CCN(c3ccccc3)CC2)nc2ccccc12,-2.2%,22.4%,2.4%,?
CN(CCc1ccccn1)C(=O)CCc1ccc2c(c1)CN(S(C)(=O)=O)CCO2,.,.,.,25.4%
C=CCOC(=O)C(=O)/C=C/c1csc2ccccc12,-1.0%,44.7µM*,?,?
COc1ccc(CCNc2ncnc3c2c(C)c(C)n3CCCN(C)C)cc1OC,-1.9%,6.5%,-4.7%,-16.4%
CC1=CC(=NOC(=O)/C=C/c2ccccc2)C=C(C)C1=O,-16.7%,?,18.9µM*,1.8%
Cn1cnnc1SCC(=O)Nc1sc2c(c1C(N)=O)CCC2,?,-9.4%,26.7µM*,?
Cc1c(C(=O)c2ccc[nH]2)oc2ccc(Br)cc12,.,.,.,8.5%
Cc1ccc(CN2CCCC(c3nn(-c4ccc(Cl)cc4)c(=O)[nH]3)C2)cc1 (stereo unspecified),.,.,.,17.8µM*
